This is part of a sample that, as a whole, favours compounds with a hit. Of some 79,000 tested, about 15% had one in any assay. Cut-off read from the data, not from the text of the source: active = growth inhibition above about 70%; inactive = the rest.
Assays:
[1] = NCI Yeast Anticancer Drug Screen. Data for the rad50 strain (AID 155);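 note: 0% = growth of vehicle-only cultures of the same strain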; conditions: S. cerevisiae rad50 strain growth inhibition; at 50.0 µM; stronger effect = higher value
How it was run: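 Growth of the mutant yeast was measured after compound exposure and referenced to vehicle-treated cultures.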

[2] = NCI Yeast Anticancer Drug Screen. Data for the mec2-1 strain (AID 157); conditions: S. cerevisiae mec2-1 strain, at 50.0 µM, stronger effect = higher value
How it was run: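 Each compound was tested on mec2-1 yeast, a strain altered in DNA damage repair or cell cycle control. Growth inhibition is reported relative to vehicle.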

[3] = NCI Yeast Anticancer Drug Screen. Data for the sgs1 mgt1 strain (AID 161);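 note: 0% = growth of cultures given vehicle only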; conditions: S. cerevisiae sgs1 mgt1 strain, at 50.0 µM, stronger effect = higher value
How it was run: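 Mutant yeast exposed to compound; growth scored against vehicle-only wells.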

[4] = NCI Yeast Anticancer Drug Screen. Data for the cln2 rad14 strain (AID 165);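 note: 0% = growth equal to vehicle treated cultures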; conditions: S. cerevisiae cln2 rad14 strain, at 50.0 µM, stronger effect = higher value
How it was run: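 Test compounds were added to cln2 rad14 yeast cultures; inhibition of growth was then determined by comparison with vehicle treatment.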

[5] = NCI Yeast Anticancer Drug Screen. Data for the bub3 strain (AID 167); conditions: S. cerevisiae bub3 mutant strain, at 50.0 µM, stronger effect = higher value
How it was run: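 Whole-cell yeast assay. The mutant strain was incubated with compounds, and growth inhibition was determined by comparison with vehicle-treated cells.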

[6] = NCI Yeast Anticancer Drug Screen. Data for the mlh1 rad18 strain (AID 175); conditions: S. cerevisiae mlh1 rad18 strain growth inhibition; at 50.0 µM; stronger effect = higher value
How it was run: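 Inhibition values reflect reduced growth of mutant yeast versus vehicle-treated controls following compound exposure; the mutations affect DNA damage repair.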

Measured: growth inhibition

CN(/N=C1\C(=O)Nc2ccccc21)c1ccccc1
inactive: [1] 4.65% | [2] -3.15% | [3] 13.6% | [4] -37.9% | [5] 3.85% | [6] 17.6%

CCC(C(CC(=O)c1ccccc1)c1ccccc1)[N+](=O)[O-] (stereo unspecified)
inactive: [1] 9.7% | [2] -0.65% | [3] 0.6% | [4] -42.3% | [5] 10.2% | [6] -5.65%

O=C(O)c1ccccc1C(=O)c1ccc(F)c2ccccc12
inactive: [1] 11% | [2] 26.9% | [3] 18.6% | [4] 21.1% | [5] 3.75% | [6] 10.7%

COc1ccc(NC(=O)/C(Cc2nc3ccccc3[nH]c2=O)=N\O)c(OC)c1
inactive: [1] -1.85% | [2] -9.4% | [3] -5.1% | [4] 0.7% | [5] -4.85% | [6] -13.7%

CCc1ccccc1NC(=O)C1=C(C)NC(C)=C(C(=O)Nc2ccccc2CC)C1c1cccc([N+](=O)[O-])c1
inactive: [1] -0.95% | [2] 52% | [3] 24.2% | [4] 17.9% | [5] 36.5% | [6] 20.5%

c1ccc2c(c1)oc1ccc3nsnc3c12
inactive: [1] 7.25% | [2] -7.45% | [3] 13.8% | [4] -1.45% | [5] 20.1% | [6] -10.3%

CCN(C)C(=O)NC(C)=O
inactive: [1] 2.65% | [2] 11.1% | [3] -17.9% | [4] -14% | [5] 2.5% | [6] 15%

O=C(O)CCCCCCCCCCOc1ccc(Cl)cc1
inactive: [1] 24.2% | [2] -7.9% | [3] 10.1% | [4] -3.45% | [5] 11% | [6] -33.6%

CS(=O)(=O)OC1CCCS(=O)(=O)c2ccccc21 (stereo unspecified)
inactive: [1] -12.9% | [2] -12.8% | [3] 3.65% | [4] -46.9% | [5] -1% | [6] -6.45%

COc1ccc(C2=C(c3ccccc3)C(C)(C)Oc3ccc4ccccc4c32)cc1
inactive: [1] -44.8% | [2] -0.05% | [3] -5.9% | [4] 14.2% | [5] -2.8% | [6] -7.3%

O=C(ON=C1c2ccccc2C(Br)C(Br)c2ccccc21)c1cc([N+](=O)[O-])cc([N+](=O)[O-])c1 (stereo unspecified)
inactive: [1] 15.8% | [2] 8.85% | [3] 28.8% | [4] -0.6% | [5] 21.1% | [6] 27.5%

CCOC(=O)C1=CC(C)(C(=O)OCC)Nc2c(nc(SC)[nH]c2=O)N1 (stereo unspecified)
inactive: [1] -30.9% | [2] -24.7% | [3] -14.7% | [4] 9.05% | [5] -11.8% | [6] 2.5%

CCCCNc1ncnc2c1cnn2C
inactive: [1] -3.2% | [2] 18.9% | [3] -28.2% | [4] -11.9% | [5] -7.1% | [6] -4.3%

Cc1cccc(C)c1NC(=O)CCC(=O)CC(=O)C(C)C
inactive: [1] -2.6% | [2] -4.85% | [3] -6.2% | [4] 2.55% | [5] 7.25% | [6] -13.1%

COc1ccc(N=Cc2cc(OC)c(OC)c(OC)c2)cc1
inactive: [1] -12.4% | [2] -9.6% | [3] 1.5% | [4] -3.55% | [5] -12.9% | [6] 0.95%

Cc1ccc(S(=O)(=O)OCC2COC(C(C)C)OC2)cc1 (stereo unspecified)
inactive: [1] 5.45% | [2] -2.95% | [3] 9.3% | [4] 2.15% | [5] 48% | [6] -1.25%

COc1ccc2ccc3nonc3c2c1
inactive: [1] 17.1% | [2] 4.7% | [3] 9% | [4] -40.5% | [5] 6.4% | [6] 1.45%

NC1=NC(c2ccccc2)C2=C(N1)C(=O)N(Cc1ccccc1)C2 (stereo unspecified)
inactive: [1] 5.65% | [2] -6.25% | [3] -0.8% | [4] -18.9% | [5] -16.8% | [6] 3.15%

CN(C(=O)c1cccs1)C(=S)N1CCN(c2ccccn2)CC1
inactive: [1] -84.2% | [2] -57.6% | [3] -2.4% | [4] -11.8% | [5] -7.85% | [6] -29.6%

CCOc1c(N=Nc2ccccc2OC)c(-c2ccccc2)nn1C(=S)S
inactive: [1] 33.4% | [2] 42% | [3] 24.8% | [4] 5.75% | [5] 66.7% | [6] 18.9%

CCOC(=O)NC(Nc1cccc(C(F)(F)F)c1)(C(F)(F)F)C(F)(F)F
inactive: [1] 1.45% | [2] -10.3% | [3] -38.5% | [4] 7.7% | [5] -15.6% | [6] -3.3%

O=c1[nH]c2cc(Cl)ccc2nc1/C(=N/Nc1ccccc1)C(O)c1ccco1 (stereo unspecified)
inactive: [1] 19.4% | [2] -15.7% | [3] -4.8% | [4] 5.85% | [5] 7.65% | [6] -54.4%

CCC(CO)(CO)[N+](=O)[O-]
inactive: [1] 10.2% | [2] -2% | [3] -20.5% | [4] 5% | [5] 16.8% | [6] 7.25%

Cc1cccc(NC(=O)c2ccc(Cl)cc2Cl)n1 (tested in a mixture with another compound)
inactive: [1] -2.95% | [2] -7.05% | [3] 3.45% | [4] -25.6% | [5] 4.05% | [6] 20.9%

CC1CN(c2ccc(Cl)cc2)CC(C)OC(=O)O1 (stereo unspecified)
inactive: [1] 18.8% | [2] -5.75% | [3] 5.65% | [4] 22.9% | [5] 21.8% | [6] 8.6%

CC1=NC(C(=O)O)C(C)(C)S1 (stereo unspecified)
inactive: [1] 2.6% | [2] -8.3% | [3] -22.2% | [4] -0.95% | [5] -3.4% | [6] -6%

Cc1[nH]nc2c(=O)n(N)nnc12
inactive: [1] 18.4% | [2] 7.3% | [3] 0.35% | [4] -16.9% | [5] -15.8% | [6] 26.4%

Cc1cc(C[C@H]2O[C@@H]3OC(C)(C)O[C@@H]3[C@H]3OC(C)(C)O[C@H]32)c2ccccc2n1
inactive: [1] -4.6% | [2] 12% | [3] 19.9% | [4] -4.2% | [5] 9.1% | [6] 17.6%

COC(=O)c1cc([N+](=O)[O-])cc2ccccc12
inactive: [1] 35.8% | [2] -24.6% | [3] 19.1% | [4] 11.3% | [5] 23.1% | [6] 0.65%

NC(=O)NCC(N)C(=O)O (stereo unspecified)
inactive: [1] -4.75% | [2] -5.2% | [3] -2.3% | [4] 1.55% | [5] 1.55% | [6] -1.9%

CCN(CC)c1ccc(/C=N/NC(=O)NN)cc1
inactive: [1] 4.35% | [2] -20.9% | [3] -15.4% | [4] -13.1% | [5] -7.95% | [6] -5.3%

Cc1c2c(cc3c1[nH]c1ccccc13)C(c1ccc(F)cc1)=NCC2
inactive: [1] -1.8% | [2] 5.55% | [3] 1.85% | [4] -51% | [5] -0.6% | [6] -2.45%

COc1ccc(NC(C)=O)cc1Br
inactive: [1] -12.8% | [2] -40.5% | [3] -11.1% | [4] -16.8% | [5] -17.6% | [6] -20.9%

CCCCCCCC[C@]1(O)C[C@H]2[C@@H]3CCc4cc(OC)ccc4[C@H]3CC[C@]2(C)[C@H]1O
inactive: [1] -3.45% | [2] -10.7% | [3] -1.15% | [4] 7.1% | [5] -11.2% | [6] 0.5%

C(=C/c1ccccc1)/CNCCNC/C=C/c1ccccc1
inactive: [1] 46.1% | [2] 22.6% | [3] 40.8% | [4] 35% | [5] 35.3% | [6] 47.5%

CNC(=O)c1ccccc1Sc1ccccc1
inactive: [1] -4.25% | [2] -15.8% | [3] -16.3% | [4] -34.8% | [5] 0.2% | [6] 3.15%

O=S(=O)(N/N=C/c1ccc(/C=N/NS(=O)(=O)c2ccccc2)cc1)c1ccccc1
inactive: [1] -6.9% | [2] -15.8% | [3] -21.3% | [4] 12.6% | [5] -7.95% | [6] 0.15%

C[C@@H]1OC2(O)[C@H]3CCCN3S(=O)(=O)CCN2C1=O (stereo partly specified)
inactive: [1] 30.5% | [2] -14.8% | [3] -8.05% | [4] 16.7% | [5] -11.7% | [6] -1.2%

C1CCOC2(CCC3(CC2)OCCCCO3)OC1
inactive: [1] -16.5% | [2] 2.55% | [3] -18.2% | [4] -44.2% | [5] -10.2% | [6] -39.4%

c1ncn(Sn2cncn2)n1
inactive: [1] -13.2% | [2] -6.9% | [3] -4.25% | [4] -23.8% | [5] -5.9% | [6] -0.85%

Cc1cc(O)c2c(c1)C(=O)C=CC2=O
inactive: [1] 6.7% | [2] 5.2% | [3] 1.3% | [4] 4.15% | [5] 10.3% | [6] -25.9%

Reference: PubChem BioAssay (NCI)
